Laboratory results as given in the supplement of paper PMC10849652.
Targets with a hit are over-represented here; the source holds about 8,800 in all. About 0.5% of all pairs of compound and target were hits.

Key:
Assay in all cases: log2 fold change, soluble protein after heating vs DMSO (PISA); higher = thermal stabilisation; K562 lysate, 10 uM; active = over 0.2 and 3.5 SD of the protein, either way, in both replicates (recomputed)
ibrutinib = compound: C=CC(=O)N1CCC[C@@H](n2nc(-c3ccc(Oc4ccccc4)cc3)c3c(N)ncnc32)C1 [ibrutinib]
How it was run: (§1)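 Log-two fold change in thermal stability relative to solvent controls is reported from duplicates. For each sample, crude K562 extract from dounce-homogenised pellets in PBS pH 7.4 with 1 mM MgCl2, at 1 mg/mL protein, was treated with 10 μM compound for 30 min. Aliquots heated for 3 min across 48°C-58°C were pooled, brought to 0.5% NP-40 at 4°C and cleared at 21,000xg for 90 min. The supernatant was quantified by TMTpro 16plex LC-MS/MS with channel sums equalised.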

[1] = compound: CC(=O)c1cnc2ccc(-c3cc(Cl)c(O)c(Cl)c3)nc2c1N[C@H]1CC[C@H](CN(C)C)CC1
How it was run: as §1

ralimetinib = compound: CC(C)(C)Cn1c(N)nc2ccc(-c3[nH]c(C(C)(C)C)nc3-c3ccc(F)cc3)nc21 [ralimetinib]
How it was run: as §1

[2] = compound: CC(C)(O)CC(=O)NCCn1ccc2ncnc(Nc3ccc(Oc4cccc(C(F)(F)F)c4)c(Cl)c3)c21
How it was run: as §1

[3] = compound: CC(C)C1=C2N=C(C=C(N2N=C1)NCC3=CC=CC=C3)NCCCCCCN
How it was run: as §1

[4] = compound: CC1=C(C(CC(=O)N1)C2=CC=C(C=C2)C(F)(F)F)C(=O)NC3=C(C=C4C(=C3)C=NN4)F
How it was run: as §1

[5] = compound: CC1=C(C2=C(C=C1)C(=O)C3=CC=CC=C3N2CCCN)C
How it was run: as §1

[6] = compound: CC1=C(C=C(C=C1)NC(=O)C2=CC(=CC=C2)C(C)(C)C#N)NC3=CC4=C(C=C3)N=CN(C4=O)C
How it was run: as §1

[7] = compound: CC1=C(C=C(C=C1)NC(=O)C2=CC(=CC=C2)N(C)C)NC(=O)C3=CC=C(C=C3)O
How it was run: as §1

[8] = compound: CC1=CC=C(C=C1)SC2=C3C=C(SC3=CN=C2)C(=O)N
How it was run: as §1

Measured: log2 fold change

SH3BP5L (UniProt Q7L8J4)
inactive: ibrutinib 0.007 | [1] 0.013 | ralimetinib -0.024 | [2] -0.035 | [3] 0.032 | [4] 0.009 | [5] -0.02 | [6] 0.021 | [7] -0.017 | [8] -0.045

STIM1 (UniProt Q13586)
inactive: ibrutinib 0.033 | [1] 0.043 | ralimetinib 0.023 | [2] -0.021 | [3] 0.027 | [4] 0.003 | [5] 0.023 | [6] 0.001 | [7] 0.008 | [8] 0.027

STUB1 (UniProt Q9UNE7)
inactive: ibrutinib 0.015 | [1] 0.011 | ralimetinib 0.005 | [2] 0 | [3] -0.018 | [4] 0.023 | [5] 0.032 | [6] -0.012 | [7] -0.001 | [8] -0.019

SPIRE1 (UniProt Q08AE8)
inactive: ibrutinib 0.082 | [1] -0.031 | ralimetinib -0.028 | [2] 0.011 | [3] -0.014 | [4] -0.069 | [5] 0.002 | [6] 0.014 | [7] 0.016 | [8] -0.05

SMC6 (UniProt Q96SB8)
Chain of UniProt Q96SB8 (Q96SB8 whole entry, looked up): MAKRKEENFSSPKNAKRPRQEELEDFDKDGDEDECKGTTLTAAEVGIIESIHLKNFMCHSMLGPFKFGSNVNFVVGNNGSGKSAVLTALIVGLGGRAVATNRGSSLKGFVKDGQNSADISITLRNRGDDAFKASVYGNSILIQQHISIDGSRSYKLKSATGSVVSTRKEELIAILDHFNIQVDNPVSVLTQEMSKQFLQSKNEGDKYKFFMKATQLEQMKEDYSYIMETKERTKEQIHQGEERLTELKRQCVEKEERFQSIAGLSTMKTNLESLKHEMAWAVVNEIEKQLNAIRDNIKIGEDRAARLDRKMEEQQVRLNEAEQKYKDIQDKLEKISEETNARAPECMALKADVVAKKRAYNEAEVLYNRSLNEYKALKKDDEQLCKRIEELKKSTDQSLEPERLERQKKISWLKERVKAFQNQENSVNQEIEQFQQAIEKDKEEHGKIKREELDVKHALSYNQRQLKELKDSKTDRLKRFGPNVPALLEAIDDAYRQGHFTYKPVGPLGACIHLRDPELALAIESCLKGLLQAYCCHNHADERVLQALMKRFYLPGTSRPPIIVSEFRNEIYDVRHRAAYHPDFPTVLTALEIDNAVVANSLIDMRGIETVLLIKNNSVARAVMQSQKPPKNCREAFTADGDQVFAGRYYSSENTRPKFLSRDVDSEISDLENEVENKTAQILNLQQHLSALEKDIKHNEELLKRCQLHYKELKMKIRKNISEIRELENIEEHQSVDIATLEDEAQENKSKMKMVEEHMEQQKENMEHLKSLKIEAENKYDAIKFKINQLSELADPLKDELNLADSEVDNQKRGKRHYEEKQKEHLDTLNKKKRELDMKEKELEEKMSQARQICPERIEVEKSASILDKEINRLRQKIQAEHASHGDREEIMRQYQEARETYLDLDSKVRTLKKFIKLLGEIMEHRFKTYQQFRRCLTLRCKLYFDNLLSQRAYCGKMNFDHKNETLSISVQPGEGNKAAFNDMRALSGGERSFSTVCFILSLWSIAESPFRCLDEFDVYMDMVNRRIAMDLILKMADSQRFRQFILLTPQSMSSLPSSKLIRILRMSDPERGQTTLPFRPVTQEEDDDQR
inactive: ibrutinib 0.021 | [1] -0.006 | ralimetinib 0.005 | [2] -0.012 | [3] 0.023 | [4] 0.065 | [5] 0.006 | [6] 0.006 | [7] 0.001 | [8] -0.01

SH3GL1 (UniProt Q99961)
Chain of UniProt Q99961 (Q99961 whole entry, looked up): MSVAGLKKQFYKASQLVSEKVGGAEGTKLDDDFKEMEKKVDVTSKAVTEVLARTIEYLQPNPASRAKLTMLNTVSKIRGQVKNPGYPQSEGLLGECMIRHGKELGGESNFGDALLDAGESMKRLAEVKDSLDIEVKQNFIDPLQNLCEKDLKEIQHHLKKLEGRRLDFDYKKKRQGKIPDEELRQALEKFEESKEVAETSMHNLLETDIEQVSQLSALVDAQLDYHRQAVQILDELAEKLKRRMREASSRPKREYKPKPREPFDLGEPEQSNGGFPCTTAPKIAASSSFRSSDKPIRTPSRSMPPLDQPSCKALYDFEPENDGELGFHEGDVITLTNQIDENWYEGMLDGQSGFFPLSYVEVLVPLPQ
inactive: ibrutinib -0.004 | [1] 0 | ralimetinib 0.031 | [2] 0.006 | [3] -0.015 | [4] -0.03 | [5] 0.017 | [6] 0.025 | [7] 0.006 | [8] -0.012

SMG5 (UniProt Q9UPR3)
Chain of UniProt Q9UPR3 (Q9UPR3 whole entry, looked up): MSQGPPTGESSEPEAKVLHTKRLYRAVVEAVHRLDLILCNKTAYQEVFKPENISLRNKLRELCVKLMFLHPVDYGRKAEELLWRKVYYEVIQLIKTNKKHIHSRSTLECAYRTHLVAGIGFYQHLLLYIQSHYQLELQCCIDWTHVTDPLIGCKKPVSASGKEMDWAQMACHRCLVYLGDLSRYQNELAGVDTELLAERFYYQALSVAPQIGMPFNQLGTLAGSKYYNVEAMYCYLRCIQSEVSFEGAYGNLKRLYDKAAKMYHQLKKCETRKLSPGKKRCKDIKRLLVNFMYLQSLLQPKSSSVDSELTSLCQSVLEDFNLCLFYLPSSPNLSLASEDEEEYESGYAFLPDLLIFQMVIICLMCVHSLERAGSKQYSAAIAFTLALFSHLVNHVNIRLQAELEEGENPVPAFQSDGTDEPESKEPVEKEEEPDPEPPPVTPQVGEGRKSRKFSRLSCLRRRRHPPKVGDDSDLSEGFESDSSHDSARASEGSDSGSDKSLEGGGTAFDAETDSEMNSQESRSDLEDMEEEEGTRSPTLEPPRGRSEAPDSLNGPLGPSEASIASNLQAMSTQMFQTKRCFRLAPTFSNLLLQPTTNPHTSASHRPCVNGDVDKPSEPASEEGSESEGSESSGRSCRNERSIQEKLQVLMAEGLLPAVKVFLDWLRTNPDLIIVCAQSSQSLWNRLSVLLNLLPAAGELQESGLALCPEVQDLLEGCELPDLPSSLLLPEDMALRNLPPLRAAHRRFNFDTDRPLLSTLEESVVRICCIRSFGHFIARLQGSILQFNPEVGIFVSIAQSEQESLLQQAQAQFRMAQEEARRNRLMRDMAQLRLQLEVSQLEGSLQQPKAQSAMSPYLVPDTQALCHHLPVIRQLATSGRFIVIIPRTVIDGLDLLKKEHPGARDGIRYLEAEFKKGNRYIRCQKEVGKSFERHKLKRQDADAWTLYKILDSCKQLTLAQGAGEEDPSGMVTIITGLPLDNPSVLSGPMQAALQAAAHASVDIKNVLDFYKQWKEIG
inactive: ibrutinib -0.041 | [1] 0.048 | ralimetinib 0.021 | [2] -0.032 | [3] -0.037 | [4] 0.071 | [5] 0.015 | [6] -0.117 | [7] 0.057 | [8] 0.024

SMIM8 (UniProt Q96KF7)
Chain of UniProt Q96KF7 (Q96KF7 whole entry, looked up): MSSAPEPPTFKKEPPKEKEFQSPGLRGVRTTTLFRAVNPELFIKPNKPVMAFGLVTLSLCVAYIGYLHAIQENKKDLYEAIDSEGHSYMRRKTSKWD
inactive: ibrutinib 0.073 | [1] -0.02 | ralimetinib 0.059 | [2] -0.136 | [3] -0.095 | [4] -0.025 | [5] -0.128 | [6] 0.038 | [7] 0.053 | [8] -0.006

SPATA5 (UniProt Q8NB90)
inactive: ibrutinib 0.013 | [1] -0.002 | ralimetinib 0.047 | [2] 0.025 | [3] 0.02 | [4] -0.009 | [5] 0.009 | [6] 0.002 | [7] 0.042 | [8] 0.012

SLC7A5 (UniProt Q01650)
inactive: ibrutinib -0.011 | [1] -0.01 | ralimetinib 0.018 | [2] -0.042 | [3] 0.036 | [4] -0.031 | [5] -0.003 | [6] 0.075 | [7] -0.043 | [8] 0

SMC4 (UniProt C9JJ64)
inactive: ibrutinib -0.146

SRPK1 (UniProt Q96SB4)
inactive: ibrutinib 0.031 | [1] 0.008 | ralimetinib -0.004 | [2] -0.001 | [3] -0.005 | [4] -0.004 | [5] -0.018 | [6] 0.006 | [7] -0.029 | [8] 0.011

SHCBP1 (UniProt Q8NEM2)
inactive: ibrutinib -0.04 | [1] 0.023 | ralimetinib 0.026 | [2] 0.031 | [3] 0.012 | [4] 0.009 | [5] 0.002 | [6] -0.008 | [7] 0.056 | [8] -0.041

SPR (UniProt P35270)
inactive: ibrutinib 0.027 | [1] 0.293 | ralimetinib 0.024 | [2] 0 | [3] -0.048 | [4] -0.051 | [5] -0.038 | [6] -0.046 | [7] -0.028 | [8] 0.023

SMC3 (UniProt Q9UQE7)
inactive: ibrutinib 0.002 | [1] -0.001 | ralimetinib -0.023 | [2] 0.003 | [3] -0.002 | [4] -0.004 | [5] 0.01 | [6] -0.014 | [7] 0.011 | [8] 0.01

STK36 (UniProt Q9NRP7)
inactive: ibrutinib 0.019 | [1] -0.182 | ralimetinib -0.087 | [2] -0.416 | [3] 0.071 | [4] -0.058 | [5] -0.176 | [6] 0.408 | [7] -0.004 | [8] -0.097

SLC38A10 (UniProt Q9HBR0)
inactive: ibrutinib 0.103 | [1] -0.047 | ralimetinib -0.025 | [2] -0.056 | [3] -0.007 | [4] -0.051 | [5] -0.018 | [6] 0.032 | [7] -0.001 | [8] -0.027

STK4 (UniProt Q13043)
Chain of UniProt Q13043 (Q13043 whole entry, looked up): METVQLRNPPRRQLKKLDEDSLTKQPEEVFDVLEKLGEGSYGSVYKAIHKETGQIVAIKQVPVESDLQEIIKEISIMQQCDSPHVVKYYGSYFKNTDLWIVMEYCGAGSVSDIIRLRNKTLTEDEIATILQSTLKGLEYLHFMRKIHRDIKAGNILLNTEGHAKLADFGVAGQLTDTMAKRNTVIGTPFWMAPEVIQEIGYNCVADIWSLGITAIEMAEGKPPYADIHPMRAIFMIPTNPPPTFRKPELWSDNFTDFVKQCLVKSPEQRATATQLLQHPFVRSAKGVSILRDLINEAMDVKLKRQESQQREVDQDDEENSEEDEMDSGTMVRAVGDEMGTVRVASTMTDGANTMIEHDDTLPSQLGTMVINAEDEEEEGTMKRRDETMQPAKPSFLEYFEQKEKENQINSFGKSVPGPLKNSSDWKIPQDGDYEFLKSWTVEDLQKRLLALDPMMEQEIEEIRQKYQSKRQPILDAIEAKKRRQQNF
inactive: ibrutinib 0.056 | [1] 0.324 | ralimetinib -0.006 | [2] 0.007 | [3] 0.004 | [4] -0.023 | [5] -0.015 | [6] -0.036 | [7] 0.024 | [8] -0.07

SKA3 (UniProt Q8IX90)
inactive: ibrutinib 0.001 | [1] -0.032 | ralimetinib -0.021 | [2] -0.038 | [3] 0.007 | [4] 0.027 | [5] -0.011 | [6] 0.027 | [7] 0.025 | [8] -0.046

TAF9 (UniProt Q16594)
inactive: ibrutinib -0.028 | [1] 0.044 | ralimetinib 0.033 | [2] -0.057 | [3] 0.032 | [4] 0.015 | [5] 0.019 | [6] 0.027 | [7] 0.101 | [8] -0.023

SLC27A4 (UniProt Q6P1M0)
inactive: ibrutinib -0.004 | [1] 0.029 | ralimetinib 0.009 | [2] -0.027 | [3] 0.049 | [4] 0.077 | [5] -0.042 | [6] -0.051 | [7] 0.028 | [8] 0.003

STK26 (UniProt Q9P289)
inactive: ibrutinib -0.043 | [1] 0.113 | ralimetinib -0.018 | [2] 0.004 | [3] -0.015 | [4] -0.021 | [5] 0.006 | [6] -0.028 | [7] 0.035 | [8] -0.025

SMG7 (UniProt Q92540)
Chain of UniProt Q92540 (Q92540 whole entry, looked up): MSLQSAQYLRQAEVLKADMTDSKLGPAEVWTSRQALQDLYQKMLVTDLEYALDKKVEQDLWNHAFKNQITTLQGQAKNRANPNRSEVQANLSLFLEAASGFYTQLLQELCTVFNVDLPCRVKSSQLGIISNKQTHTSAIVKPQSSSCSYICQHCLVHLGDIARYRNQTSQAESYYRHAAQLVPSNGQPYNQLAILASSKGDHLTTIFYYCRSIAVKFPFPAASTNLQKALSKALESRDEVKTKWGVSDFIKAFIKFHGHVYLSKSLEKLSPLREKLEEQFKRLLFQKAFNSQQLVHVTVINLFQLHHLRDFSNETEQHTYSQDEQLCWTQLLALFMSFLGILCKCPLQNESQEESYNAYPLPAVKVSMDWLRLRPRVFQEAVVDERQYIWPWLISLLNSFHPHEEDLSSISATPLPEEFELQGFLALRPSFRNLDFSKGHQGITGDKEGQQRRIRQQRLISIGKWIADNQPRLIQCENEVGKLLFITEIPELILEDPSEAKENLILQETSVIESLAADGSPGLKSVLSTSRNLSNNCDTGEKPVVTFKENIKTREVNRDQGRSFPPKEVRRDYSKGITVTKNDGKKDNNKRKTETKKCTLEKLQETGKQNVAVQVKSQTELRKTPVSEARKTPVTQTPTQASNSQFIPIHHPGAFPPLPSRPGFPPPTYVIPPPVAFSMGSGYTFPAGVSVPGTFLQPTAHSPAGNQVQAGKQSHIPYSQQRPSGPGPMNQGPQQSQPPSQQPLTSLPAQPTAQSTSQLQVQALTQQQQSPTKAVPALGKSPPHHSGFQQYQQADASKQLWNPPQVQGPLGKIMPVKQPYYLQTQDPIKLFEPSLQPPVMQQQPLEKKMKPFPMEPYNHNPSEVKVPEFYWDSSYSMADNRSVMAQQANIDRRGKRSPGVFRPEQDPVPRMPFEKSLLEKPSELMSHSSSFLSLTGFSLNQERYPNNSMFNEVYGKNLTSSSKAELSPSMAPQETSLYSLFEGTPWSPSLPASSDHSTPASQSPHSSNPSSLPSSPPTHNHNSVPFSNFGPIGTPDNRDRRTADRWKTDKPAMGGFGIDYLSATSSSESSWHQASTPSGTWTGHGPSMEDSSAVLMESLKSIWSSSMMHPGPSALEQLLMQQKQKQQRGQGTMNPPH
inactive: ibrutinib 0.019 | [1] 0.041 | ralimetinib -0.036 | [2] -0.13 | [3] 0.066 | [4] -0.02 | [5] -0.01 | [6] -0.281 | [7] 0.047 | [8] 0.03

SNRPD3 (UniProt P62318)
Chain of UniProt P62318 (P62318 whole entry, looked up): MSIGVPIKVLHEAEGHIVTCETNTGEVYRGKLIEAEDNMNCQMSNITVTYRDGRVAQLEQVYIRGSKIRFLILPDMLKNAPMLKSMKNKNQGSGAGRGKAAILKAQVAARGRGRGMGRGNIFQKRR
inactive: ibrutinib -0.033 | [1] 0.035 | ralimetinib 0.067 | [2] -0.018 | [3] -0.05 | [4] 0.017 | [5] 0.019 | [6] -0.012 | [7] -0.004 | [8] -0.008

SMG6 (UniProt Q86US8)
inactive: ibrutinib 0.071 | [1] -0.061 | ralimetinib 0.034 | [2] -0.016 | [3] 0.012 | [4] 0.074 | [5] 0.006 | [6] 0.004 | [7] 0.047 | [8] 0.059

SYF2 (UniProt O95926)
Chain of UniProt O95926 (O95926 whole entry, looked up): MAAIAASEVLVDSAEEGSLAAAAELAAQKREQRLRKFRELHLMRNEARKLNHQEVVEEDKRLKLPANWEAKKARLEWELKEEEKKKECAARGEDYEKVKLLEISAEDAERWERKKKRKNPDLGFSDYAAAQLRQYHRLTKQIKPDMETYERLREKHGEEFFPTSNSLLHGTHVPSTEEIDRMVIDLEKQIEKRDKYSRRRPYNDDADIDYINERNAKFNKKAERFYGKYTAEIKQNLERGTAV
inactive: ibrutinib 0.094 | [1] 0.023 | ralimetinib -0.019 | [2] 0.001 | [3] -0.02 | [4] -0.027 | [5] -0.122 | [6] 0.037 | [7] 0.066 | [8] -0.061

STK24 (UniProt B4DR80)
inactive: ibrutinib 0.024 | ralimetinib 0.005 | [2] 0.024 | [3] 0.001 | [4] -0.019 | [5] -0.019 | [6] -0.018 | [7] -0.019 | [8] -0.018
active: [1] 0.218

SYNE2 isoform 2 (UniProt Q8WXH0)
inactive: ibrutinib 0 | [1] -0.003 | ralimetinib 0.018 | [2] -0.076 | [3] -0.106 | [4] -0.153 | [5] -0.047 | [6] 0.04 | [7] -0.005 | [8] 0.006

SLC39A11 (UniProt Q8N1S5)
Chain of UniProt Q8N1S5 (Q8N1S5 whole entry, looked up): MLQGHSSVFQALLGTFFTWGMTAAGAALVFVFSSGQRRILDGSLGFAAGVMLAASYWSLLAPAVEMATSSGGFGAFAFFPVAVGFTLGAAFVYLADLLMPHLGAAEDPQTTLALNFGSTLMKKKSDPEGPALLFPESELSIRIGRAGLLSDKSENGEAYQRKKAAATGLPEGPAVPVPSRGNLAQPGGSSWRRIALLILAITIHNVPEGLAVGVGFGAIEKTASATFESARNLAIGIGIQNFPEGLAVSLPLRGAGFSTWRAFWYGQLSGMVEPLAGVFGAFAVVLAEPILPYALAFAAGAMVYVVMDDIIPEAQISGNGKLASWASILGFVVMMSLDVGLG
inactive: ibrutinib -0.065 | [1] -0.008 | ralimetinib -0.136 | [2] -0.042 | [3] -0.023 | [4] 0.051 | [5] 0.16 | [6] -0.074 | [7] -0.089 | [8] 0.001

TANK (UniProt Q92844)
inactive: ibrutinib 0.042 | [1] 0.086 | ralimetinib -0.049 | [2] -0.003 | [3] 0.044 | [4] 0.061 | [5] 0.018 | [6] 0 | [7] 0.054 | [8] 0.002
